Measurements: the supplement of paper PMC6555819

test system: VDR:RXRa (NR concentration 270 nM, RXRa partner concentration 90 nM); experiment: PBM binding z-score (relative to random genomic background probes); higher = stronger binding; sequences stand for … in GC…GCGATTGACAGCGTAGAATGAAGG
Experimental: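 Protein-binding microarray (Agilent 4x180K custom design, double-stranded 60-nt probes: 5' GC cap, 34-nt variable region, 24-nt constant primer region; full probe sequence given). Purified or IVT nuclear receptor:RXRα heterodimers (3:1 NR:RXRα, mostly 270:90 nM) or homodimers were incubated for 1 h in PBS with 2% milk and no ligand, then detected with Alexa488 antibodies. Fluorescence from o1-orientation probes (~5 replicates averaged) was converted to z-scores against 500 random hg19 background probes. Variable regions are seed direct-repeat (DR0–DR5) sites, all their single-nucleotide variants and half-site ablations.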

Sequence | PBM binding z-score
CCTGCTGGGCCAAGGTCATTGATCAGTCAAAGCA | 3.06
CATCCAAGGTCAGCAGGTCAGTGAAAGCGACGTG | 4.18
CAAACTACGTCACAGAGGTCAAAGTCCGTGCGTA | 5.85
ATCGAAAGGTCGCGGTGAGTATAGAGAAAGGGAA | 3.74
CCTAGTTGTTCAAGGTCACACACGCTATAGGTAC | 4.49
ATCGAAAGGTCGGGAGGTGAGTATACAGAAAGGC | 2.24
TCATATATGTAAAAGGTGAAAGTCGGTGTGGTAA | 1.24
CAAACGAGGGCATGAGTTGATAGCAAATGCCGAT | 1.58
CCTAGCAGGCCAATCTGGGTCGCTCAAGGCTTGA | 0.301
CGTCCAATGTCAAGGTCAGTGAAAGAGACTCGAA | 2.08
AGAACGAGGGCACTGAGTTGATAGCACGGGTGGC | 4.52
CGGCCAAGGTCAGCAGGTCAGTGAAAGCGACGTG | 3.8
TAACCTAGGTCATGCGGGCCAGTATAGTGTCGGC | 3.55
CGTCCAAGGCCAGAGAGGTCAGTGAATGCCGAGT | 4.04
ACTAGCAGGCCCAGTTTGGGTCACTCAAACAAAG | -0.198
TCATATAGGTAATACAGGTGTAAGTCGGCATCTA | 1.17
GATAAAGGGTCAAGGCCAGAGTACGCGTATTGAT | 4.56
CCGACTGGGGCAAAGGATACCATACTCAGTACGA | -0.368
TCTATTAGTTGATTAGCGCAACCGAAACAGCGGA | 0.694
CTCGAAATGTCGGTTGAGGTGAGTATACGGATAA | -0.148

Sequence | PBM binding z-score
TCTTGCAGATCAAGCAGGTTAAGAAAGCCTGAGT | 0.157
TATACAGGGTCAAAGGCCCGAGTACGAATGTCGA | 4.53
TCTAGTTGGTCAAACGTCACACACTCGAAATGCG | 0.811
GCTAGTTGGTCAGTAAGAGGTCACACACCGGTCG | 4.12
AGAATGAGGGCAATGAGTTGATAGCACGGGTGGC | 4.98
CCGACTGGGGCATAAGCTTACCATAAGCCAGCCC | -0.79
CGAACGGGGGCATGAGTTGATAGCAAATGCCGAT | 3.88
AGTCAAAGCTCAGGACGAGGTAACGTAAAGCACG | -0.317
GCTGTTAGGTCAACTGATGGTCAGCTAAAGCTCG | 2.01
GATACAGGGTCAAGGCCAGAGTTCGCGTATTGAT | 5.31
CCGTACGGGTCACTGACAGGTTATAGCATTTGGA | 3.72
TAGCCTAGGTCATGCGGGCCAGTCTAGTGTCGGC | 2.82
GCTGCTAGGTCAGGTTGGTCATCTAACGGGTACG | 1.25
CGAACTAGGCCATTGACAGGACAGTGAATAGTAA | -0.259
CGAACGAGGGCATGAGTTGTTAGCAAATGCCGAT | 0.896
CCTACTGCGCCACGAAAGGTCATTGATTCAGTGA | 4.08
TATACAGCGTCAAAGGCCAGAGTACGAATGTCGA | -0.305
TCGAGTAGGTTAGGGGCATTCTGAATGGCGTCGA | 0.242
GTAACGAGGGCAAGTTGATAGCAGAGTTTGATGG | 1.09
AACTCTAGGTAAAGATAGTTCAGTGAATGCAAAT | 0.688
